Among the data in PubChem BioAssay are composite z-score and z-score values, retold here.

Assay [1] can be described thus: binders of probe aFSTL3 on microarray, primary screen, stem cell growth factor project, biochemical, small-molecule microarray, fluorescence 635/667 (AID 1064).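 Also: measures binding of the biotinylated anti-FSTL3 antibody to printed compounds.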 As to conditions: higher = more signal.
Assay [2] can be described thus: binders from COS7 lysate, DM2A8 probe, primary screen, torsin A project, cell lysate, small-molecule microarray, fluorescence 635/667 (AID 1065). As to conditions: higher = more signal, COS7 lysate expressing mutant human TOR1A.
The nature of assay [3]: binders of probe aFGF2 on microarray, primary screen, stem cell growth factor project, biochemical, small-molecule microarray, fluorescence 635/667 (AID 1067).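 Also: measures binding of biotinylated aFGF2 protein to printed compounds on slides; z-score merges feature fluorescence and signal-to-noise across triplicate slides.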 Conditions: higher = more signal.
Assay [4] can be described thus: binders of probe aFGF10 on microarray, primary screen, stem cell growth factor project, biochemical, small-molecule microarray, fluorescence 635/667 (AID 1071).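 Also: score merges 667 nm spot intensity and signal to noise from triplicate slides.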 Conditions: higher = more signal.
The target of assay [5] is Neurogenic locus notch homolog protein 2 (Homo sapiens) (UniProt Q04721). Put plainly: Notch2 binders on small-molecule microarrays, primary screen, biochemical, small-molecule microarray, 635 nm fluorescence, stem cell growth factors (AID 1073). As to conditions: Notch2 binding, higher = more signal.
Neurogenic locus notch homolog protein 2 (Homo sapiens), sequence (Q04721 whole entry, looked up, canonical isoform): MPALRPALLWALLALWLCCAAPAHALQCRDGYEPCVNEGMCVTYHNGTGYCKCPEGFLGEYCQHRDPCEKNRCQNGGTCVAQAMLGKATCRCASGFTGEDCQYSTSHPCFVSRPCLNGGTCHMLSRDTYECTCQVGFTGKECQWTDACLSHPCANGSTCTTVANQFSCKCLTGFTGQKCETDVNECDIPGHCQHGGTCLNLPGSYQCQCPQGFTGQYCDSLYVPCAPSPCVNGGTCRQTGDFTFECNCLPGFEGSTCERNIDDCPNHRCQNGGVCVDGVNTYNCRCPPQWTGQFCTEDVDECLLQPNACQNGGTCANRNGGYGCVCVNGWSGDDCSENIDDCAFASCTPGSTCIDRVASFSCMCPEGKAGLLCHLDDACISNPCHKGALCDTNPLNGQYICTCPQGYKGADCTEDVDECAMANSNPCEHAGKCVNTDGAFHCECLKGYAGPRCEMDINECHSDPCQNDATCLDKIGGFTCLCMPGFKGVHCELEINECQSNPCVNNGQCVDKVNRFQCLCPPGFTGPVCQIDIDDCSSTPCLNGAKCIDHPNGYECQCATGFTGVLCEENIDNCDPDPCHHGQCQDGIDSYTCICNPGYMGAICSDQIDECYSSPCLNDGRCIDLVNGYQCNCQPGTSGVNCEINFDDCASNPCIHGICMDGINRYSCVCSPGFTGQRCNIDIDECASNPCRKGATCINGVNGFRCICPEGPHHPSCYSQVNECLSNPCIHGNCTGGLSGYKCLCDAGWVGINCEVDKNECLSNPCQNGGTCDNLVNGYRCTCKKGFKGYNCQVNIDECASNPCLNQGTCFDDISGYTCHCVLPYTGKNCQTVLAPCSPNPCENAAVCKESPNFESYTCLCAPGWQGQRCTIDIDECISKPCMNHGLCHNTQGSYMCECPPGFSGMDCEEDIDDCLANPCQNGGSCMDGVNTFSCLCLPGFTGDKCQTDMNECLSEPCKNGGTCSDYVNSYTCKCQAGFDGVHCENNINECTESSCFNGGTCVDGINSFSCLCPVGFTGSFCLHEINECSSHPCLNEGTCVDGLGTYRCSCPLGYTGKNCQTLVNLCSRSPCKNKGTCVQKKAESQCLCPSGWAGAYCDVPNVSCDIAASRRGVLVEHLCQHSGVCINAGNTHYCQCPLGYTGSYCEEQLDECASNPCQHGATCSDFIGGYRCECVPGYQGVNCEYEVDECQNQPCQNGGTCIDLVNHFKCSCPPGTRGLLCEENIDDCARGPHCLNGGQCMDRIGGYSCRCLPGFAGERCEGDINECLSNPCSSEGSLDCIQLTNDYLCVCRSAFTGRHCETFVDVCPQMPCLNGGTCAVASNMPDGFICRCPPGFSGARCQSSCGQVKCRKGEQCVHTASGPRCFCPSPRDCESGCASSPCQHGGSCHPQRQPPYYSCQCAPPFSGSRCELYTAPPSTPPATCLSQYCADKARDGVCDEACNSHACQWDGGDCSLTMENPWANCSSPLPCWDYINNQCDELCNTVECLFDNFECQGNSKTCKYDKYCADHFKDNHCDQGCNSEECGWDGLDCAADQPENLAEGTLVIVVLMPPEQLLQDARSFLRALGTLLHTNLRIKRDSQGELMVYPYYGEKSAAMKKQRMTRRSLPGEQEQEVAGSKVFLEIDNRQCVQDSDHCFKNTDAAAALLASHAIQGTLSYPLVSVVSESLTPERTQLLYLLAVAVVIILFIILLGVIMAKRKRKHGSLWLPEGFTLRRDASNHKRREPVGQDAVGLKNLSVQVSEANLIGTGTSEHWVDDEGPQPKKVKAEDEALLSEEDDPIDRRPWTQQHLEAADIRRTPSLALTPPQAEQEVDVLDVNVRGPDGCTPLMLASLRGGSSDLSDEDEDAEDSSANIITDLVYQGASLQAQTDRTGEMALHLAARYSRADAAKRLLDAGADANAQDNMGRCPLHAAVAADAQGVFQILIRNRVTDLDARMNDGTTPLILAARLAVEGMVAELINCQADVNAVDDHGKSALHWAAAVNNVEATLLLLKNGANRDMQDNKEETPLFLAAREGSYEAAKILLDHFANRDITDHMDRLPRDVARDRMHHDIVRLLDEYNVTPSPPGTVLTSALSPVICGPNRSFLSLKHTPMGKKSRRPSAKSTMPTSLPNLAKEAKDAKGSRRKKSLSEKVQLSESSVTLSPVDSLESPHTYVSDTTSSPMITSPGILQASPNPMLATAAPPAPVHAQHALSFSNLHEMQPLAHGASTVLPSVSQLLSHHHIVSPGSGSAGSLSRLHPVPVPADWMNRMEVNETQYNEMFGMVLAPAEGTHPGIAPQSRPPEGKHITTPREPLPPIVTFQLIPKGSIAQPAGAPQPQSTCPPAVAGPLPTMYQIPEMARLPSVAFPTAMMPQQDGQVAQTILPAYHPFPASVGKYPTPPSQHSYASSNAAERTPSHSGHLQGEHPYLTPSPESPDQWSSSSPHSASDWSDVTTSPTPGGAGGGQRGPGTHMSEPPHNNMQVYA
The target in assay [6] is Pro-neuregulin-1, membrane-bound isoform (Homo sapiens) (UniProt Q02297). Briefly: NRG1 binders on small-molecule microarrays, primary screen, psychiatric disease protein project, biochemical, small-molecule microarray, fluorescence 635/667 (AID 1075).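 Also: score combines 667 nm spot fluorescence with signal to noise.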 As to conditions: NRG1 binding, 635 nm fluorescence, higher = more signal.
Pro-neuregulin-1, membrane-bound isoform (Homo sapiens), sequence (Q02297 whole entry, looked up, the tested form may be a part, canonical isoform): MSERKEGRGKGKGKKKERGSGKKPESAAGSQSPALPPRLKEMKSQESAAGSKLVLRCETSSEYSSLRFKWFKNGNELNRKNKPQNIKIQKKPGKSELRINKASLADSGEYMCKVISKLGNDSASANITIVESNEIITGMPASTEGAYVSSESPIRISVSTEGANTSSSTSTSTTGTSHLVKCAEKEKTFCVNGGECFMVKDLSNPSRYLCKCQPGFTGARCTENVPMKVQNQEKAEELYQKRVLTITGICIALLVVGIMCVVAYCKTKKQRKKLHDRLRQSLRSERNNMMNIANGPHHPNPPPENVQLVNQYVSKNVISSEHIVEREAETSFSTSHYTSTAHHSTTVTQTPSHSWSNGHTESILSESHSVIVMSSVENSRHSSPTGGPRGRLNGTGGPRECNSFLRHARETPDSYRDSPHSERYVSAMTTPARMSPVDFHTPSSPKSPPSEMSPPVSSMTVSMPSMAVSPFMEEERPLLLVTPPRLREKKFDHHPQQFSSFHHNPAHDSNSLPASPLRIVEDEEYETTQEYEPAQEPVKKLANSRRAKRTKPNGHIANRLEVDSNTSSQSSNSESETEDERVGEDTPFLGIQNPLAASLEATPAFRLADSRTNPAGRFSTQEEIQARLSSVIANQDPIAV
Assay [7] relates to Neuregulin-1 EGF-like domain. Briefly: binders of neuregulin-1 EGF-like domain, primary screen, biochemical, small-molecule microarray, 635 nm fluorescence (AID 1081).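 Also: binding of the protein to compounds printed on small-molecule microarray slides.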 As to conditions: small-molecule microarray binding, higher = more signal.
The nature of assay [8]: FRG1 promoter luciferase signal modulators, primary screen, FRG1 inhibition for FSHD, cell-based, C2C12 myotubes, firefly/Renilla luciferase, luminescence (AID 1084). As to conditions: higher = more signal, called active from +8 up or from −8 down.
The nature of assay [9]: binders of probe aFST on microarray, primary screen, stem cell growth factor project, biochemical, small-molecule microarray, fluorescence 635/667 (AID 1086).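 Also: score merges 667 nm fluorescence with signal-to-noise of each printed compound spot.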 Conditions: higher = more signal.
The nature of assay [10]: binders of probe aHhip on microarray, primary screen, stem cell growth factor project, biochemical, small-molecule microarray, fluorescence 635/667 (AID 1087).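 Also: score merges spot fluorescence at 667nm with spot signal to noise ratio.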 Conditions: higher = more signal.

Active and inactive are the calls of the source.

Take `C=C(/C=C\CNS(=O)(=O)c1ccc(C)cc1)[C@H](O)[C@H]1CCCN1S(=O)(=O)c1ccccc1[N+](=O)[O-]`: the composite z-score is -0.0107 in assay [1]; 0.014 in assay [2]; -0.114 in [3]; 0.108 in assay [4]; 0.361 in assay [5]; 0.618 in [6]. The figures for the composite z-score in assay [7], in assay [9] and in [10] were 0.577, -0.105 and 0.0373, respectively. Besides, the z-score in [8] is -4.49 (inactive).
As to `[N-]=[N+]=Nc1ccccc1C[C@@]1(C(=O)NCc2ccccc2)N=C(c2ccc(OCCCO)cc2)O[C@@H]1c1ccccc1`, the composite z-score in assay [1] is 0.584; in assay [2], 0.405; in [3], 0.0421; in assay [4] it was 1.05; in [5], 1.46; in assay [6], 0.794. Also, the composite z-score in assay [7] was 0.747; in assay [9], 0.838; in [10], -0.0296. Further, the z-score in assay [8] was -2.86 (inactive).
`CCOC(=O)C[C@H]1[C@H](OC(=O)Cc2ccc3c(c2)OCO3)[C@@H](NC(=O)CC(C)C)c2cc(OCCCO)ccc2N1C(=O)c1ccc2ccccc2n1`: the composite z-score is -0.306 in [1]; 1.01 in assay [2]; 0.0435 in assay [3]; 0.43 in assay [4]; 0.834 in [5]; 1.01 in assay [6]. Besides, the composite z-score in [7] is 0.518; in [9], 0.376; in [10] it was -0.344. Moreover, in assay [8], the z-score was -3.21 (inactive).
Take `CN(C)CCCCCCNC(=O)[C@@H]1C[C@@H]2C(=O)N[C@@H](CCCC[N+](C)(C)C)C(=O)N2[C@@H]1c1cccc(OCCO)c1`: the composite z-score is 0.516 in assay [1]; 0.869 in assay [2]; -0.0707 in assay [3]; -0.431 in [4]; -0.558 in assay [5]; -0.538 in assay [6]. For the same compound, the results for the composite z-score in assay [7], in assay [9] and in [10] were 0.801, -0.516 and -0.333, respectively. Further, the z-score in assay [8] was 3.98 (inactive).
Regarding `C=CCNC(=O)[C@H]1[C@@H]2C(=O)O[C@@H](c3ccccc3)[C@@H](c3ccccc3)N2[C@@H](c2ccc(OCCO)cc2)[C@]12C(=O)N(C(=O)OCCOC)c1ccc(C#CCC(C(=O)OC)C(=O)OC)cc12`, the composite z-score in [1] came out at 1.55; in [2], 0.948; in assay [3] it was 0.18; in assay [4], 1.1; in assay [5], 0.881; in [6], 1.63. Further, the composite z-score in [7] turned out to be 1.19; in [9] it was 0.725; in assay [10], 1.58. Besides, the z-score in assay [8] is 0.9 (inactive).
For `O=C1O[C@@H](c2ccccc2)[C@@H](c2ccccc2)N2[C@@H](c3ccccc3OCCO)[C@]3(C(=O)Nc4ccc(C#CC5(O)CCCCCC5)cc43)[C@@H](C(=O)N3CCCCCCC3)[C@H]12`, the composite z-score in [1] came to 4.04; in assay [2], 2.44; in [3] it was 1.08; in assay [4], 1.47; in assay [5] it was 1.89; in [6] it was 2.67. The composite z-score in assay [7] came to 1.4; in [9], 3.81; in [10], 3.97. Also, the z-score in assay [8] was -1.05 (inactive).
As to `CCCCCN1CC=CC23O[C@@H]4/C=C\CCCOC(=O)C4[C@H]2C(=O)N(CCO)[C@@H]3C1=O` (stereo not given in full), the composite z-score is 0.0382 in [1]; 0.351 in assay [2]; -0.133 in [3]; -0.148 in [4]; -0.326 in assay [5]; 0.913 in assay [6]. The results for the composite z-score in [7], in assay [9] and in [10] were 1.5, -0.345 and -0.223, respectively. Also, in [8], the z-score is -0.345 (inactive).
For the compound `COC(=O)[C@@]1(Cc2ccc(F)cc2)[C@H]2c3cc(C(=O)N(C)C)n(Cc4cccc5ccccc45)c3C[C@H]2CN1C(=O)c1ccccc1`, the composite z-score in assay [1] worked out at 1.84; in assay [2], 1.71; in assay [3], 0.398; in [4], 1.16; in assay [5] it was 0.77; in assay [6] it was 1.13. Besides, the figures for the composite z-score in assay [7], in assay [9] and in [10] were 1.33, 0.697 and 0.727, respectively. The z-score in assay [8] was 0.255 (inactive).
Consider `CC(=O)NCCCC[C@@H]1NC(=O)[C@H]2C[C@@H](C(=O)NCCCCCN)[C@@H](c3ccc(O)cc3)N2C1=O`, for which the composite z-score in [1] was found to be 0.392; in [2] it was 0.861; in assay [3] it was 0.007; in [4], 0.198; in assay [5] it was 1; in assay [6], 0.0529. In addition, the figures for the composite z-score in assay [7], in [9] and in assay [10] were 1.2, 0.418 and 0.141, respectively. Besides, in assay [8], the z-score was -0.248 (inactive).
For `C=CCNC(=O)[C@@H]1[C@H]2C(=O)O[C@H](c3ccccc3)[C@H](c3ccccc3)N2[C@H](c2ccc(OCCO)cc2)[C@@]12C(=O)N(C(=O)OCCOC)c1ccccc12`, the composite z-score in assay [1] is -0.156; in assay [2], 1.08; in [3] it was 0.0021; in [4], 0.591; in assay [5], 0.964; in assay [6] it was 1.05. The composite z-score in assay [7] amounted to 1.25; in assay [9] it was 0.954; in [10], 0.0053. For the same compound, in [8], the z-score is 0.0023 (inactive).
Turning to `CC(C)N1C(=O)[C@@]2(Cc3ccccc31)c1ccccc1C(=O)N(Cc1ccccc1C(F)(F)F)[C@H]2c1ccc(CO)cc1`, the composite z-score is -0.303 in [1]; 0.0613 in assay [2]; -0.0775 in assay [3]; 0.108 in [4]; 0.339 in assay [5]; 0.39 in assay [6]. Moreover, the composite z-score is 1.46 in assay [7], 0.086 in [9] and -0.116 in [10]. Besides, the z-score in [8] was -0.641 (inactive).
